Test results from PubChem BioAssay (Tox21).
Records with an inconclusive call do not appear. Calls of active or inactive are those of the source. Unless noted, calls come from the whole dose curve; as a rule, active = well fitted curve in the direction sought with a large enough effect in the repeat runs; inconclusive = weak or mixed curves; inactive = no such curve, though single readings can be large; an effect the other way counts as inactive or inconclusive.

Experiments:
[1] = qHTS assay for small molecule agonists of the p53 signaling pathway (AID 651631; calls by dose curve; note: nearly all actives have a fitted effect of over 15% in size)
How it was run: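 p53RE-bla HCT-116 cells; compounds 16 h, 37 °C; LiveBLAzer B/G FRET substrate 2 h RT; fluorescence intensity read-out, qHTS format.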

[2] = qHTS assay for small molecules that induce genotoxicity in human embryonic kidney cells expressing luciferase-tagged ATAD5 (AID 651632); note: nearly all actives have a fitted effect of over 15% in size
How it was run: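 A rise in luciferase signal from ATAD5-tagged HEK293T cells marks genetic stress. Cells were exposed to compounds for 16 hr at 37C, 5% CO2, then luciferase was quantified after a 30 min room-temperature incubation with Amplite.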

[3] = qHTS assay for small molecule agonists of the p53 signaling pathway - cell viability (AID 651633; calls by dose curve;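 note: p53RE-bla HCT reporter cells with a stable beta-lactamase p53 reporter; series mostly up to about 83 µM; nearly all actives have a fitted effect of over 30% in size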)
How it was run: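 p53RE-bla cells, seeded at 4,000 per well and rested 5 h at 37 C/5% CO2, received compounds in DMSO for 16 h at 37 C. CellTiter-Glo was then added, and luminescence was read after 30 min at room temperature to gauge cytotoxicity.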

[4] = qHTS assay for small molecules that induce genotoxicity in human embryonic kidney cells expressing luciferase-tagged ATAD5 - cell viability (AID 651634; calls by dose curve; note: nearly all actives have a fitted effect of over 25% in size)
How it was run: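 Cytotoxicity counter-readout: after 15.5 hr compound treatment at 37C, live-cell protease activity in ATAD5-luciferase HEK293T cells measured by CellTiter-Fluor fluorescence, 30 min development at 37C.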

[5] = qHTS assay for small molecule disruptors of the mitochondrial membrane potential - cell viability (AID 720634; calls by dose curve;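 note: human HepG2 liver cancer cells; series mostly up to about 83 µM; nearly all actives have a fitted effect of over 20% in size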)
How it was run: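 Cytotoxicity was quantified from ATP content by CellTiter-Glo luminescence in the same wells as the MMP dye read-out. HepG2 (2,000 cells/well) were plated overnight and exposed to compounds for 1 hr at 37 C.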

[6] = qHTS assay to test for compound auto fluorescence at 590 nm (red) in HepG2 cells (AID 720674)
How it was run: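 Compound auto-fluorescence is scored relative to Rose Bengal sodium, measured at 540/590 nm in live HepG2 cultures after 1 hr compound contact (37 C, 5% CO2).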

[7] = qHTS assay to test for compound auto fluorescence at 535 nm (green) in HepG2 cells (AID 720675)
[8] = qHTS assay to test for compound auto fluorescence at 460 nm (blue) in HEK293 cells (AID 720678)
How it was run: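 Triamterene serves as the blue fluorophore standard. Compound signal at 405/460 nm is read in HEK293 wells (2,000 cells, 10% dialyzed FBS) after overnight treatment at 37C.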

[9] = qHTS assay to test for compound auto fluorescence at 590 nm (red) in HEK293 cells (AID 720679)
How it was run: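 We plated HEK293 cells in 10% dialyzed FBS medium, let them adhere for 4-5 hr, then added 23 nL compound. Overnight at 37C and 5% CO2 preceded fluorescence measurement at 540/590nm.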

[10] = qHTS assay to test for compound auto fluorescence at 535 nm (green) in HEK293 cells (AID 720680)
[11] = qHTS assay to test for compound auto fluorescence at 460 nm (blue) in HEK293 cell free culture (AID 720681)
How it was run: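 Test compounds were pinned into cell-free culture medium (DMEM with 10% FBS) and fluorescence was read directly at Ex/Em 405/460 nm. Signals were expressed as fluorescence equivalents of triamterene, with DMSO vehicle as control.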

[12] = qHTS assay to test for compound auto fluorescence at 535 nm (green) in HEK293 cell free culture (AID 720682)
How it was run: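 Cell-free medium (DMEM, 10% FBS) receives compound or DMSO by pintool. Plate read directly at Ex 485/Em 535 nm. Signal converted to fluorescein equivalency.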

[13] = qHTS assay to test for compound auto fluorescence at 590 nm (red) in HEK293 cell free culture (AID 720683)
How it was run: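 Tox21 10K library compounds were pinned into cell-free DMEM with 10% FBS and fluorescence was read at excitation 540 nm. Activity is expressed as Rose Bengal sodium equivalency.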

[14] = qHTS assay to test for compound auto fluorescence at 590 nm (red) in HepG2 cell free culture (AID 720684)
How it was run: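 Ex 540 / Em 590 nm read of compound in cell-free MEM (10% FBS). Rose Bengal sodium reference.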

[15] = qHTS assay to test for compound auto fluorescence at 460 nm (blue) in HepG2 cell free culture (AID 720685)
How it was run: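 Cell-free plates of MEM plus 10% FBS received 23 nL compound or DMSO vehicle; blue-channel (405/460 nm) intensity scored against triamterene as reference fluorophore.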

[16] = qHTS assay to test for compound auto fluorescence at 460 nm (blue) in HepG2 cells (AID 720687)
How it was run: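 Cells (2,000/well in MEM with 10% FBS) attached overnight at 37 C, then were exposed to compound or DMSO for 1 hr at 37 C, 5% CO2. Fluorescence read at Ex/Em 405/460 nm, expressed as triamterene-equivalent signal.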

[17] = biological target: Glucocorticoid receptor (Homo sapiens) (UniProt P04150); assay: qHTS assay to identify small molecule agonists of the glucocorticoid receptor (GR) signaling pathway (AID 720691; active = well fitted activation curve with a large enough effect in the signal ratio in the repeat runs, not every such curve was filed as active; the % refers to the signal ratio)
Glucocorticoid receptor (Homo sapiens), sequence (P04150 whole entry, looked up): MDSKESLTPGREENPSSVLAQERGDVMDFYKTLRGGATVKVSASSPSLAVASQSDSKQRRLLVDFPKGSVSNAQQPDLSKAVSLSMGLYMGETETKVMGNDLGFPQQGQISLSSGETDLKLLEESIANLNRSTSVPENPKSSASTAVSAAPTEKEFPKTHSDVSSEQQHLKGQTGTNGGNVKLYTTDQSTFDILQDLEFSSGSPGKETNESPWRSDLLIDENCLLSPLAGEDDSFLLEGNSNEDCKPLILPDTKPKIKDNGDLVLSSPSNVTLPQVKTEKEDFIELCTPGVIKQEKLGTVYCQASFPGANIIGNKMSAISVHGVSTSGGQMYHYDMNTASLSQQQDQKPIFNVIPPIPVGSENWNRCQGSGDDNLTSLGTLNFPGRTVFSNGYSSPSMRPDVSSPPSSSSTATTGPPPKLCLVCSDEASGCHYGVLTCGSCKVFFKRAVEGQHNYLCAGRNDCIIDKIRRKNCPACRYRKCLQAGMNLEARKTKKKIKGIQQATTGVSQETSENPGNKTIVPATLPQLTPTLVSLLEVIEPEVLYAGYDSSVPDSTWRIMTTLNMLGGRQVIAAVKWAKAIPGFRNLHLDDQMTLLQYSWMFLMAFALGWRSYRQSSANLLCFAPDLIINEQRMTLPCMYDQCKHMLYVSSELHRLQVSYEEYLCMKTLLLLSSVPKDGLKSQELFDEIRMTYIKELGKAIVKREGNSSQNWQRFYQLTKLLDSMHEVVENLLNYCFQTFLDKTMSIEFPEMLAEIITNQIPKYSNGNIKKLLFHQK
How it was run: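 Agonist-mode qHTS in HeLa cells stably expressing a glucocorticoid-response-element beta-lactamase reporter. Fluorescence intensity read with FRET substrate (2 h, room temperature) after 18 h compound treatment at 37 C.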

[18] = biological target: Glucocorticoid receptor (Homo sapiens) (UniProt P04150); assay: qHTS assay to identify small molecule antagonists of the glucocorticoid receptor (GR) signaling pathway (AID 720692; active = well fitted inhibition curve with a large enough effect in the signal ratio in the repeat runs, not every such curve was filed as active; the % refers to the signal ratio)
How it was run: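 Inhibition of dexamethasone-driven (5 nM final) beta-lactamase expression was measured in GRE-reporter HeLa cells over 18 h at 37C. Fluorescence was read after 2 h with the B/G FRET substrate at room temperature.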

[19] = qHTS assay for small molecule disruptors of the mitochondrial membrane potential (AID 720635)
How it was run: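 HepG2 cells (2,000/well) attached overnight at 37C, then took compound for 1 hr at 37C, 5% CO2. Mito-MPS dye was added for 30 min; fluorescence was read at 490/535 nm (monomers) and 540/590 nm (aggregates).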

[20] = qHTS assay to test for compound auto fluorescence at 535 nm (green) in HepG2 cell free culture (AID 720686)
% is set by controls: 0 for no effect and ±100 for the full control effect.

CCCc1ncc(C[n+]2ccccc2C)c(N)n1
inactive: Potency [1] | Potency [2] | Potency [3] | Potency [4] | outcome [5] | fluorescence, relative to Rose Bengal [6] -0.079% [at 18.6 µM] | fluorescence, % of fluorescein control [7] 0.0061% [at 18.6 µM] | fluorescence, % of triamterene [8] -0.0062% [at 18.6 µM] | fluorescence, % of fluorescent control [9] 0.0217% [at 18.6 µM] | fluorescence, % of fluorescein [10] -0.083% [at 18.6 µM] | fluorescence, % of fluorescent control [11] -0.136% [at 18.6 µM] | activity change [12] -0.0094% [at 18.6 µM] | fluorescence, % of fluorescent control [13] 0.0061% [at 18.6 µM] | fluorescence, % of Rose Bengal [14] -0.0113% [at 18.6 µM] | fluorescence, % of fluorescent control [15] 0.0057% [at 18.6 µM] | fluorescence, % of fluorescent control [16] -0.0148% [at 18.6 µM] | Potency [17] | Potency [18]

CC(C#N)(CCC(=O)O)N=NC(C)(C#N)CCC(=O)O (centres undefined)
inactive: Potency [1] | Potency [2] | Potency [3] | Potency [4] | outcome [5] | Potency [19] | outcome [7] | outcome [8] | outcome [9] | outcome [10] | outcome [11] | outcome [12] | outcome [13] | outcome [14] | outcome [15] | outcome [16] | Potency [17] | Potency [18]

CC12CCC(C(=O)C1=O)C2(C)C (centres undefined)
inactive: Potency [1] | Potency [2] | Potency [3] | Potency [4] | outcome [5] | Potency [19] | outcome [7] | outcome [8] | outcome [9] | outcome [10] | outcome [11] | outcome [12] | outcome [14] | outcome [15] | Potency [17] | Potency [18]

Cc1ccnc(NS(=O)(=O)c2ccc(N)cc2)n1
inactive: Potency [1] | Potency [2] | Potency [3] | Potency [4] | outcome [5] | Potency [19] | fluorescence, % of fluorescein control [7] 0.0423% [at 18.6 µM] | fluorescence, % of triamterene [8] 0.0233% [at 18.6 µM] | fluorescence, % of fluorescent control [9] 0.0091% [at 18.6 µM] | fluorescence, % of fluorescein [10] -0.0062% [at 18.6 µM] | activity change [12] 0.0378% [at 18.6 µM] | fluorescence, % of fluorescent control [13] -0.145% [at 18.6 µM] | fluorescence, % of Rose Bengal [14] 0.0665% [at 18.6 µM] | fluorescence, % of fluorescent control [15] 0.0941% [at 18.6 µM] | fluorescence, % of fluorescein control [20] 0.0314% [at 18.6 µM] | fluorescence, % of fluorescent control [16] -0.0164% [at 18.6 µM] | Potency [18]

CC(C)(C)C(=O)c1ccccc1
inactive: Potency [1] | Potency [2] | Potency [3] | Potency [4] | outcome [5] | Potency [19] | outcome [6] | outcome [7] | outcome [9] | outcome [10] | outcome [11] | outcome [12] | outcome [14] | outcome [15] | outcome [20] | outcome [16] | Potency [18]

O=C(O)CC(C(=O)O)S(=O)(=O)O (centres undefined)
inactive: Potency [1] | Potency [2] | Potency [3] | Potency [4] | outcome [5] | outcome [6] | outcome [7] | outcome [8] | outcome [9] | outcome [10] | outcome [11] | outcome [12] | outcome [13] | outcome [14] | outcome [15] | outcome [20] | outcome [16] | Potency [18]

CCN[C@@H]1C[C@H](N)[C@@H](OC2OC(CN)=CCC2N)[C@H](O)[C@H]1O[C@H]1OC[C@](C)(O)[C@H](NC)[C@H]1O (some centres undefined)
inactive: Potency [1] | Potency [2] | Potency [3] | Potency [4] | outcome [5] | Potency [19] | outcome [7] | outcome [8] | outcome [9] | outcome [10] | outcome [11] | outcome [12] | outcome [13] | outcome [14] | outcome [15]
